Data reported in PubChem BioAssay (NCATS).
Results filed as inconclusive are left out. Calls of active or inactive are those of the source. Unless noted, calls come from the whole dose curve; as a rule, active = well fitted curve in either direction with a large enough effect (not every such curve was filed as active); inconclusive = small, poorly fitted or top-dose-only effect, or another doubt; inactive = flat fitted curve, though single readings scatter.

Assays:
[1] = biological target: Lysosomal acid glucosylceramidase (Homo sapiens) (UniProt P04062); experiment: Glucocerebrosidase-p2 (AID 348; in the data active = potency below about 10 µM; note: potency is the fitted concentration of half-maximal effect); details: purified GBA, blue fluorogenic substrate, 40 min
Summary of the method: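 Compounds titrated from 0.6 nM upwards against 0.2 nM enzyme in pH 5.9 citric acid/KH2PO4, taurocholate, tween-20; blue fluorogenic substrate 80 uM, 40 min room temperature, stopped and read Ex 365/Em 440 for AC50.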

[2] = AP1 Signaling Pathway (AID 357); details: ME-180 AP-1-bla reporter, EGF-induced, beta-lactamase ratio, 5 h; at 7.69 µM (top of the series) unless noted;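 note: ME-180 reporter cells stimulated with EGF at its EC50 level; % is set by controls: 0 for no effect and ±100 for the full control effect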
Summary of the method: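 Beta-lactamase reporter under AP-1 response element, ME-180 background. Stimulus: EC50 EGF. Compound exposure 5 h, 37 °C. Detection: CCF4, 2.5 h RT, 460/530 nm. Values: AC50 from titration.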

[3] = NFAT Signaling Pathway (AID 444); details: Jurkat NFAT-bla M1, carbachol, beta-lactamase ratio, 5 h; at 7.69 µM (top of the series) unless noted;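 note: carbachol stimulus at about its EC50 of 1 µM final; % is set by controls: 0 for no effect and ±100 for the full control effect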
Summary of the method: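 Read-out: CCF4 FRET ratio (460 nm/530 nm) after 1 h RT dye loading, used for %activity and AC50 from titration series. Cells: Jurkat NFAT-β-lactamase/M1 line, treated with compound plus 1 uM carbachol for 5 h, 37 °C.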

[4] = Stat Signaling Pathway (AID 446); details: ME-180 SIE beta-lactamase reporter, IL-6 stimulated, 5 h; at 7.69 µM (top of the series) unless noted;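 note: ME-180 cervical cancer cells given 40 pM IL-6 alongside compound; SIE-controlled beta-lactamase reporter measured as 460/530 nm FRET emission ratio; % is set by controls: 0 for no effect and ±100 for the full control effect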
Summary of the method: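 Screening format detects activators and inhibitors alike: ME-180 SIE-bla cells stimulated at 40 pM IL-6 for 5 hrs with compound, then dual-emission beta-lactamase read at 405 nm excitation.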

[5] = biological target: Glucocorticoid receptor (Homo sapiens) (UniProt P04150); experiment: GR-GFP Redistribution (AID 450;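 active = compounds whose dose series gives a full or clear partial fitted curve of increased nuclear translocation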; note: potency is the fitted concentration of half-maximal effect); details: U2OS GR-GFP nuclear translocation, laser cytometry, 2 h
[6] = biological target: Glucocorticoid receptor (Homo sapiens) (UniProt P04150); experiment: GR-EFC Redistribution (AID 451; calls by dose curve; note: potency is the fitted concentration of half-maximal effect); details: CHO-K1 GR-EFC translocation, beta-gal luminescence, 2 h
Summary of the method: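 Translocation of GR-ED fusion to nuclear EA restores b-gal, read by luminescence after 1 h room-temperature detection. Engineered CHO-K1 biosensor cells, 1,000/well, exposed 2 h at 37 C to titrations up to 46 uM final.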

[7] = biological target: Mitogen-activated protein kinase 10 (Mus musculus) (UniProt Q61831); experiment: JNK3 AlphaScreen Assay (AID 530); details: JNK3 lysate, c-Jun phosphorylation; series mostly up to 11.4 µM;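 note: kinase came from lysate of stimulated human HepG2 cells; signal reports phosphorylation of biotinylated GST-cJun 1-79 at Ser73 with 10 µM ATP; % is set by controls: 0 for no effect and ±100 for the full control effect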
Summary of the method: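 Room-temperature AlphaScreen kinase assay; pre-activated HepG2 lysate as JNK3 source, biotin-GST-cJun(1-79) substrate, 10 uM ATP, compound 15 min preincubation.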

[8] = biological target: 3',5'-cyclic-AMP phosphodiesterase 4B (Homo sapiens) (UniProt Q07343); experiment: qHTS Assay for Inhibitors of PDE-IV (AID 607; active = well fitted activation curve with a large enough effect in the main read-out, with a control signal flat, not every such curve was filed as active; note: % of control where 0% means no effect); details: HEK293 ACTOne CNG channel cells, membrane potential fluorescence; series mostly up to 22.9 µM
Summary of the method: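 The readout is membrane depolarisation from a cAMP-sensing CNG channel, detected with a potential dye at ex 535/em 590. Cells were HEK293-derived (endogenous PDE-IV) at 1000 cells/well, titrated up to 22.9 uM final.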

Sequence of Lysosomal acid glucosylceramidase (Homo sapiens) (P04062 whole entry, looked up): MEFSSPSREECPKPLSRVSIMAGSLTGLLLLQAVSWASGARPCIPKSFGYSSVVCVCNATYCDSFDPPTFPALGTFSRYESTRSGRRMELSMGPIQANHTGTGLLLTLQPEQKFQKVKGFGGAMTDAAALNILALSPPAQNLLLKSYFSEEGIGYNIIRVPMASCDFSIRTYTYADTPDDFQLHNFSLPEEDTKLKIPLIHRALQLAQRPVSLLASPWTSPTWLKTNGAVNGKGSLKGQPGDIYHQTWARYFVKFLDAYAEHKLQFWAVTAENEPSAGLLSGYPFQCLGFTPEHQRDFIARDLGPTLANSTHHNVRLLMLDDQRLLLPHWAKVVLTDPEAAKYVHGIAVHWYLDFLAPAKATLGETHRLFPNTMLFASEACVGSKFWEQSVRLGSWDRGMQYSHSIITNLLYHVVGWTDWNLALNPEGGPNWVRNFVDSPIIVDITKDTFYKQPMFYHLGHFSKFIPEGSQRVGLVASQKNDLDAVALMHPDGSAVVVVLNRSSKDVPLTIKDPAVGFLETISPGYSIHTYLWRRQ
Sequence of 3',5'-cyclic-AMP phosphodiesterase 4B (Homo sapiens) (Q07343 whole entry, looked up): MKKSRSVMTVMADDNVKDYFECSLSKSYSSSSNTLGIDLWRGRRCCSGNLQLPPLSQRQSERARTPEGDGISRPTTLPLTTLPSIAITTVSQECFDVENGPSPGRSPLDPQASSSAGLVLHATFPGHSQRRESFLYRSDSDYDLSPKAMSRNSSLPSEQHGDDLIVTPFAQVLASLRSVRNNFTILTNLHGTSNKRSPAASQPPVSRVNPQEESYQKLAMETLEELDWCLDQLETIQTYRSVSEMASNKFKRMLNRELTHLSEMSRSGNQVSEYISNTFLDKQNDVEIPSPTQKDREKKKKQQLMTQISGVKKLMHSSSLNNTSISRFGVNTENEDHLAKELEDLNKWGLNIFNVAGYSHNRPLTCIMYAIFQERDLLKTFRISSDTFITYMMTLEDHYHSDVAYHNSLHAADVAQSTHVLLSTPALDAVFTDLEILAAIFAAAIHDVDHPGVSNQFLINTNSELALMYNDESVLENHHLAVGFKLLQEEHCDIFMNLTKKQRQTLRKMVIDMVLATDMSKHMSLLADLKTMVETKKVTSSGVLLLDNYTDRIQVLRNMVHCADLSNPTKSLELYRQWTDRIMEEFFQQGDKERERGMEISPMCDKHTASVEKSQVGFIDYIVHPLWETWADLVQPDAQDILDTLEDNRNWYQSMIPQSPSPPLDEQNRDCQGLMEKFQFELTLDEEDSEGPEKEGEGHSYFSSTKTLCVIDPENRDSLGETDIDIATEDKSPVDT
Sequence of Glucocorticoid receptor (Homo sapiens) (P04150 whole entry, looked up, the tested form may be a part): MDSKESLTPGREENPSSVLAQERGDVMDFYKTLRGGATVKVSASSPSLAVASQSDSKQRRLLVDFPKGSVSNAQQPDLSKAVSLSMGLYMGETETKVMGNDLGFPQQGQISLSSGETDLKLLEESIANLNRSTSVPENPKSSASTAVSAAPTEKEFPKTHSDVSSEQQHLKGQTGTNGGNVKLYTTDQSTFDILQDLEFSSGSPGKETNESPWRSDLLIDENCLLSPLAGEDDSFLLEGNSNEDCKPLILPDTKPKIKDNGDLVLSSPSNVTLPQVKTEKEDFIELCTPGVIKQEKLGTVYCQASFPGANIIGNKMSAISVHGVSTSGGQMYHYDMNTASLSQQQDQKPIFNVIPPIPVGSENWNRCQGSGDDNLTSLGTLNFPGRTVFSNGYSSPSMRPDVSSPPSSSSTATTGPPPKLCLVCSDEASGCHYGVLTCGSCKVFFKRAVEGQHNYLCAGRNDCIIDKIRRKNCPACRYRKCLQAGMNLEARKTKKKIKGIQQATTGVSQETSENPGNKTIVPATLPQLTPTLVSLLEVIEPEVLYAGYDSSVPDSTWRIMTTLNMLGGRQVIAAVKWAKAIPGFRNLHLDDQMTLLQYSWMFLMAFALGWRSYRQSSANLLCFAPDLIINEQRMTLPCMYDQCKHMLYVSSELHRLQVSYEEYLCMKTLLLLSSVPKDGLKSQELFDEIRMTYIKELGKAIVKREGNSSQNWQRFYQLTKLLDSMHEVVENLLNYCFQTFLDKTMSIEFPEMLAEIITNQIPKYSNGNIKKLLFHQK

O=C(O)CNC(=O)[C@H]1NC(C(F)(F)F)(C(F)(F)F)OC1(C(F)(F)F)C(F)(F)F
inactive: Potency [1] > 11.4 µM | activity change, negative = inhibition [2] -4.91% | activity change, negative = inhibition [3] 10.9% | activity, negative = inhibition [4] -14.7% | Potency [5] > 46 µM | Potency [6] > 9.22 µM | Potency [7] | Potency [8]

C=C(C)CN(CC#N)CC(=C)C
inactive: Potency [1] > 11.4 µM | activity change, negative = inhibition [2] 2.17% | activity change, negative = inhibition [3] 9.57% | activity, negative = inhibition [4] 16.5% | Potency [5] > 46 µM | Potency [6] > 9.22 µM | Potency [7] | Potency [8]

NCCSc1nc(-c2ccccc2)c(-c2ccccc2)o1
inactive: Potency [1] > 11.4 µM | activity change, negative = inhibition [2] 2.27% | activity change, negative = inhibition [3] -4.41% | activity, negative = inhibition [4] -3.16% | Potency [5] > 46 µM | Potency [6] > 9.22 µM | Potency [7] | Potency [8]

C[C@@H](N)/C(N)=N/O
inactive: Potency [1] > 11.4 µM | activity change, negative = inhibition [2] -1.61% | activity change, negative = inhibition [3] 6.7% | activity, negative = inhibition [4] 5.63% | Potency [5] > 46 µM | Potency [6] > 9.22 µM | Potency [7] | Potency [8]

Cc1cc(=O)[nH]c(/N=C(\N)Nc2ccc(Cl)cc2)n1
inactive: Potency [1] > 11.4 µM | activity change, negative = inhibition [2] -8.26% | activity change, negative = inhibition [3] -9.44% | activity, negative = inhibition [4] -3.21% | Potency [5] > 46 µM | Potency [6] > 9.22 µM | Potency [7] | Potency [8]

O=S1(=O)CCN(Cc2ccccn2)CC1
inactive: Potency [1] > 11.4 µM | activity change, negative = inhibition [2] 0.374% | activity change, negative = inhibition [3] 13% | activity, negative = inhibition [4] -10.3% | Potency [5] > 46 µM | Potency [6] > 9.22 µM | Potency [7] | Potency [8]

COc1ccc2c(c1)CCc1c(-c3noc4c3CCc3cc(OC)ccc3-4)noc1-2
inactive: Potency [1] > 11.4 µM | activity change, negative = inhibition [2] -10.7% | activity change, negative = inhibition [3] -3.27% | activity, negative = inhibition [4] 2.75% | Potency [5] > 46 µM | Potency [6] > 9.22 µM | Potency [7] | Potency [8]

C(CCc1nnc2c(n1)CCCC2)Cc1nnc2c(n1)CCCC2
inactive: Potency [1] > 11.4 µM | activity change, negative = inhibition [2] 6.86% | activity change, negative = inhibition [3] -8.87% | activity, negative = inhibition [4] 0.257% | Potency [5] > 46 µM | Potency [6] > 9.22 µM | Potency [7] | Potency [8]

O=C1c2ccccc2C(=O)N1C1(C(=O)NC2(C(=O)O)CCCC2)CCCC1
inactive: Potency [1] > 11.4 µM | activity change, negative = inhibition [2] 0.0237% | activity change, negative = inhibition [3] 10.1% | activity, negative = inhibition [4] 0.797% | Potency [5] > 46 µM | Potency [6] > 9.22 µM | Potency [7] | Potency [8]

O=[N+]([O-])c1ccc2c(c1)c(S(=O)(=O)O)cc1nonc12
inactive: Potency [1] > 11.4 µM | activity change, negative = inhibition [2] -3.17% | activity change, negative = inhibition [3] 6.23% | activity, negative = inhibition [4] 19.1% | Potency [5] > 46 µM | Potency [6] > 9.22 µM | Potency [7] | Potency [8]

Cc1nc2ccccc2nc1N1CCCC1
inactive: Potency [1] > 11.4 µM | activity change, negative = inhibition [2] 2.88% | activity change, negative = inhibition [3] 0.00129% | activity, negative = inhibition [4] 3.44% | Potency [5] > 46 µM | Potency [6] > 9.22 µM | Potency [7] | Potency [8]

CN(C)Cc1cc(C(C)(C)C)cc(CNC2CCCCC2)c1O
inactive: Potency [1] > 11.4 µM | activity change, negative = inhibition [2] -6.47% | activity change, negative = inhibition [3] -20.6% | activity, negative = inhibition [4] 7.16% | Potency [5] > 46 µM | Potency [6] > 9.22 µM | Potency [7] | Potency [8]

COc1ccc2c(C)cc(C)nc2n1
inactive: Potency [1] > 11.4 µM | activity change, negative = inhibition [2] 0.0891% | activity change, negative = inhibition [3] 9.21% | activity, negative = inhibition [4] 8.73% | Potency [5] > 46 µM | Potency [6] > 9.22 µM | Potency [7] | Potency [8]

Cn1c(N)nc2c(nc(OCc3ccccc3)n2[C@@H]2O[C@H](CO)[C@@H](O)[C@@H]2O)c1=O
inactive: Potency [1] > 11.4 µM | activity change, negative = inhibition [2] 2.38% | activity change, negative = inhibition [3] 6.31% | activity, negative = inhibition [4] -1.71% | Potency [5] > 46 µM | Potency [6] > 9.22 µM | Potency [7] | Potency [8]

CC(=O)O[C@@H]1CC[C@]2(C)C(=C[C@@H]([C@@H]3C=C4C[C@@H](OC(C)=O)CC[C@]4(C)C4=C3[C@H]3C[C@@H]5O[C@@]6(CC[C@H](C)CO6)[C@@H](C)[C@@H]5[C@@]3(C)CC4)C3=C2CC[C@@]2(C)[C@H]4[C@@H](C)[C@]5(CC[C@H](C)CO5)O[C@@H]4C[C@H]32)C1
inactive: Potency [1] > 11.4 µM | activity change, negative = inhibition [2] 7.21% | activity change, negative = inhibition [3] 21% | activity, negative = inhibition [4] -1.63% | Potency [5] > 46 µM | Potency [6] > 9.22 µM | Potency [7] | Potency [8]

O=CNc1ncn[nH]1
inactive: Potency [1] > 11.4 µM | activity change, negative = inhibition [2] -1.52% | activity change, negative = inhibition [3] -0.432% | activity, negative = inhibition [4] 8.03% | Potency [5] > 46 µM | Potency [6] > 9.22 µM | Potency [7] | Potency [8]

OC(Cc1ccccc1)(Cc1ccccc1)c1ccccc1
inactive: Potency [1] > 11.4 µM | activity change, negative = inhibition [2] -8.82% | activity change, negative = inhibition [3] -15.2% | activity, negative = inhibition [4] 11% | Potency [5] > 46 µM | Potency [6] > 9.22 µM | Potency [7] | Potency [8]

OC[C@@H](O)[C@@H](O)[C@@H](O)[C@@H](O)c1nc2ccc(Cl)cc2[nH]1
inactive: Potency [1] > 11.4 µM | activity change, negative = inhibition [2] 4.42% | activity change, negative = inhibition [3] 10.1% | activity, negative = inhibition [4] -0.802% | Potency [5] > 46 µM | Potency [6] > 9.22 µM | Potency [7] | Potency [8]

CN(C)CCCN=C(N)N
inactive: Potency [1] > 11.4 µM | activity change, negative = inhibition [2] 11.7% | activity change, negative = inhibition [3] 4.78% | activity, negative = inhibition [4] 2.14% | Potency [5] > 46 µM | Potency [6] > 9.22 µM | Potency [7] | Potency [8]

COc1ccc(Br)c2c1C[C@H](C(=O)O)CC2
inactive: Potency [1] > 11.4 µM | activity change, negative = inhibition [2] 12.4% | activity change, negative = inhibition [3] 2.11% | activity, negative = inhibition [4] -1.98% | Potency [5] > 46 µM | Potency [6] > 9.22 µM | Potency [7] | Potency [8]

OC(Cc1cccnc1)(c1ccccc1)c1ccccc1
inactive: Potency [1] > 11.4 µM | activity change, negative = inhibition [2] 5.37% | activity change, negative = inhibition [3] -25.6% | activity, negative = inhibition [4] -5.74% | Potency [5] > 46 µM | Potency [6] > 9.22 µM | Potency [7] | Potency [8]

CN1CCN(c2ccc3nc(-c4ccc5nc(-c6ccc(O)cc6)[nH]c5c4)[nH]c3c2)CC1
inactive: Potency [1] > 11.4 µM | activity change, negative = inhibition [2] -22.4% | activity change, negative = inhibition [3] -8.32% | activity, negative = inhibition [4] 23.8% | Potency [5] > 46 µM | Potency [6] > 9.22 µM | Potency [7] | Potency [8]

Nc1nc2nc3c(nc2c(=O)[nH]1)CN(c1ccc(C(=O)O)cc1)C3=O
inactive: Potency [1] > 11.4 µM | activity change, negative = inhibition [2] -9.73% | activity change, negative = inhibition [3] 13.8% | activity, negative = inhibition [4] -8.98% | Potency [5] > 46 µM | Potency [6] > 9.22 µM | Potency [7] | Potency [8]

O=C(O)CCCCn1cnc2c(=S)nc[nH]c21
inactive: Potency [1] > 11.4 µM | activity change, negative = inhibition [2] 8.11% | activity change, negative = inhibition [3] 5.86% | activity, negative = inhibition [4] 6.11% | Potency [5] > 46 µM | Potency [6] > 9.22 µM | Potency [7] | Potency [8]

O=C1c2ccccc2[C@@H]([C@@H]2c3ccccc3C(=O)c3cc(Br)ccc32)c2ccc(Br)cc21
inactive: Potency [1] > 11.4 µM | activity change, negative = inhibition [2] -5.16% | activity change, negative = inhibition [3] -5.27% | activity, negative = inhibition [4] 8.23% | Potency [5] > 46 µM | Potency [6] > 9.22 µM | Potency [7] | Potency [8]

CC(C)=CCNc1ncnc2c1c(C#N)cn2[C@H]1O[C@@H](CO)[C@@H](O)[C@@H]1O
inactive: Potency [1] > 11.4 µM | activity change, negative = inhibition [2] -1.6% | activity change, negative = inhibition [3] 6.29% | activity, negative = inhibition [4] 10.4% | Potency [5] > 46 µM | Potency [6] > 9.22 µM | Potency [7] | Potency [8]
